# According to PubChem BioAssay (NCI):
# Compounds without any hit were thinned out: in the full panel of roughly 83,000, 20% have a hit.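 For each line, cells grew in 96-well plates with the test compound present at a single concentration for 48 hours.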 Activity calls are given as the source filed them. How the source made its calls: active means growth percent below 10; inactive means the rest.
# System: HL-60(TB) leukemia
# Experiment: NCI-60 one-dose screen, 48 h (100 = growth as untreated, 0 = no growth, -100 = all killed)
# Conditions: 10 µM unless noted
row,Structure (SMILES),growth
1,Cc1cc2nc3c4cc([N+](=O)[O-])ccc4n(CCN(C)C)c3nc2cc1C,-4.06% (active)
2,CC(=O)Oc1cc2ccccc2cc1C(C)C,103% (inactive)
3,Cn1ccc(=Nc2ccc(NC(=O)c3ccc(N=c4ccn(C)c5ccc([N+](=O)[O-])cc45)cc3)cc2)cc1,76.7% (inactive)
4,Brc1ccc(Nc2nc(Nc3cnc4ccccc4c3)c3[nH]cnc3n2)cc1,92.9% (inactive)
5,O=C(Nc1ccccc1N1CCCC1=O)c1oc2ccc(F)cc2c1-c1cnn(-c2ccccc2)c1,84.8% [50 µM] (inactive)
6,Cc1cccc(N=Cc2ccccc2O)c1C,87.9% (inactive)
7,COc1cc(C(=O)/C=C/c2sc(Cl)nc2Cl)cc(OC)c1OC,23.4% (inactive)
8,CC1(C)OC2C(COC(c3ccccc3)(c3ccccc3)c3ccccc3)OC(c3c[nH]c4c(N)ncnc34)C2O1 (stereo not given),-34.4% (active)
9,CN([N-]C(=O)CC(=O)[N-]N(C)C(=S)c1ccccc1)C(=S)c1ccccc1.[Cu+2],-15.6% (active)
10,COc1cc(/C=N/NC(=O)c2ccccc2Nc2ccnc(C(F)(F)F)c2)ccc1O,14% (inactive)
11,O=C(O)C1C[C@](O)(c2ccc(F)cc2)[C@@H](c2ccc(F)cc2)O1 (stereo not given in full),91.6% (inactive)
12,C=C1C(=O)O[C@H]2[C@H]1CC/C(C=Nc1ccc(C(F)(F)F)cc1N)=C\CC[C@@]1(C)O[C@@H]21,-7.77% (active)
13,Clc1ccc2nn3c4ccccc4c(OCCN4CCOCC4)nc3c2c1,81.9% (inactive)
14,Cc1cccc(NC(=O)c2sc3nc4c(cc3c2N)CN(Cc2ccccc2)CC4)c1C,7.62% (active)
15,Cc1c(Cn2c(C)nc3c(C(=O)O)cc(N4CCOCC4)cc32)cccc1C(F)(F)F,78.6% (inactive)
16,COCN1CCC2N(COC)CCC3N(COC)CCC1N23 (stereo not given),92.6% (inactive)
17,O=C1CCc2c(sc3[nH]c(=S)n(Cc4ccc(Cl)cc4)c(=O)c23)C1,-5.26% (active)
18,COC1=C(C)C(=O)c2c(c(CCCl)c3n2CCC3OC(C)=O)C1=O (stereo not given),34.2% (inactive)
19,COc1cc(/C(=C2/O[C@@H]([C@H]3COC(C)(C)O3)[C@H]3OC(C)(C)O[C@@H]23)c2ccc3ccccc3c2)cc(OC)c1OC,59.2% (inactive)
20,O=C(C[n+]1cccc2ccccc21)c1ccc(O)c(O)c1,-20% (active)

row,Structure (SMILES),growth
1,COc1ccc(/C=C/c2n[nH]c3ccc(N4CCOC4=O)cc23)cc1,-27.5% (active)
2,CC(C)(C)c1cc(/C=N\NC(=O)/C=C/C=C/c2ccc3c(c2)OCO3)c(O)c(C(C)(C)C)c1,84.1% (inactive)
3,N#CCCN(CCCN1CCOCC1)CN1C(=O)c2ccccc2C1=O,83.2% (inactive)
4,COc1ccc(Cl)cc1NC(=O)c1cc2c([nH]1)-c1nc(NC(=O)C(C)C)sc1CC2,90.9% (inactive)
5,O=C(CSc1nc(-c2ccccc2)cn1-c1ccc(Cl)cc1)c1ccc([N+](=O)[O-])cc1,95.8% (inactive)
6,CC1(C)CC2(C)OC2C2(C1)N=NC(=Nc1ccccc1)O2 (stereo not given),85.2% (inactive)
7,CN(CCC#N)c1ccc(/C=C(\C#N)c2cccc(C(F)(F)F)c2)cc1,69.5% (inactive)
8,N/C(=N\C(N)=N\c1nc2ccccc2s1)c1cnccn1,0.412% (active)
9,O=C(COc1ccc(/C=C2\Cc3ccc(Cl)cc3C2=O)cc1)Nc1nccs1,67.3% (inactive)
10,CNCc1cccc2c1OCCOCCN(C)C(=O)CN(C)S(=O)(=O)c1ccc(cc1)-c1cnc(N)c(n1)C(=O)N2,-32.9% (active)
11,CCCNc1nc(C)[nH]c(=O)c1S,92.1% (inactive)
12,Nc1c(C(=O)Nc2cccc3ccccc23)sc2nc3c(cc12)CCCC3,-11.1% (active)
13,COC1(OC)C2(Cl)C(Cl)=C(Cl)C1(Cl)C1COCC12 (stereo not given),82.9% (inactive)
14,COc1ccc(-c2nc3sccn3c2-c2ccnc(NCCCNS(=O)(=O)c3ccc(C)cc3)n2)cc1,0.661% (active)
15,COC(=O)c1ccc2[nH]c(O)c(C(=Nc3ccc(N(C)C(=O)CN4CCN(C)CC4)cc3)c3ccc(OC)cc3)c2c1,-13.8% (active)
16,N#CCC1CCCC1,102% (inactive)
17,CCNc1ccc(-c2nc3ccccc3n3cccc23)cc1,86% (inactive)
18,Cc1cc(C#Cc2ccccc2)ccc1-n1c(/C=C/c2cc(O)ccc2O)nc2ccccc2c1=O,-11.9% (active)
19,CN1c2ccccc2[C@]2(Cc3ccccc3)Cc3ccccc3N[C@H]12,94.7% (inactive)
20,C=CC(=O)Nc1cccc(-c2nc(SC)nc(Nc3cccc(OC)c3)c2C#N)c1,42.2% (inactive)
